Drawing on PubChem BioAssay (NCI), this text covers growth for seven compounds.

Common to all, as to assay: NCI-60 one-dose screen, 48 h (100 = growth as untreated, 0 = no growth, -100 = all killed)
Common to all, as to settings: 10 µM unless noted

Experiment [1] deals with DU-145 prostate.
The subject of experiment [2] is K-562 leukemia.
Experiment [3] relates to MALME-3M melanoma.
Experiment [4] deals with MDA-MB-231 breast.
In experiment [5] the test system is RXF 393 renal.
The subject of experiment [6] is SF-268 CNS.
For experiment [7], the system named is SF-295 CNS.
Experiment [8] concerns SF-539 CNS.
For experiment [9], the system named is UACC-257 melanoma.
Experiment [10] concerns M14 melanoma.
Experiment [11] concerns HCT-15 colon.
Experiment [12] concerns HT29 colon.
For experiment [13], the system named is SNB-75 CNS.
Experiment [14] has as its system SNB-19 CNS.
Experiment [15] deals with U251 CNS.
Experiment [16] relates to PC-3 prostate.
In experiment [17] the test system is SK-MEL-5 melanoma.
Experiment [18] deals with UACC-62 melanoma.
For experiment [19], the system named is LOX IMVI melanoma.
Experiment [20] deals with SK-MEL-28 melanoma.

This is part of a sample that, as a whole, favours compounds with a hit. Of some 83,000 tested, about 20% had one in any assay.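 Results are percent growth after 48 hours of single-concentration exposure. 100 means growth as in untreated cells, lower positive values show inhibition; negative values down to -100 show cell death.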 A number with no mark means an inactive call. Active and inactive are the calls of the source. The calls were made as follows: active = growth percent below 10; inactive = the rest.

With `CC(C)c1ccc(C(=O)Nc2sc3c(c2C(N)=O)CCC(=O)C3)cc1`, the growth was 31.2% in [1]; 1.14% (active) in experiment [2]; -23.8% (active) in [3]; -54.4% (active) in [4]; -7.12% (active) in [5]; 17.8% in experiment [6]. For the same compound, the growth in [7] is -3.53% (active); in experiment [8], -68.8% (active); in [9] it was -11.8% (active); in [10] it was -55.6% (active); in experiment [11] it was -15.7% (active); in [12] it was 5.66% (active). The growth in experiment [13] is -88.2% (active); in [14], 13%; in [15] it was -3.68% (active); in experiment [16], -44.7% (active); in experiment [17] it was -62.8% (active); in [18] it was -35.7% (active). In addition, the growth in [19] was 4.43% (active); in [20], 7.57% (active).
On to `Cn1cc(-c2ccc3nc(-c4ccc(CC(=O)ONc5cc(C(C)(C)C)on5)cc4)cnc3c2)cn1`, for which the growth is 35.1% in [1]; 10.3% in experiment [2]; 22.4% in experiment [3]; 39.1% in [4]; 28.8% in experiment [5]; 33.5% in experiment [6]. In addition, the growth in [7] is 38.1%; in [8] it was 17%; in [9] it was 39.8%; in [10], 18.7%; in experiment [11] it was 16.5%; in experiment [12], 39.6%. The growth was 37.4% in experiment [13]; 67.4% in experiment [14]; 32.3% in experiment [15]; 34.8% in experiment [16]; 58.8% in experiment [17]; 27.6% in experiment [18]. Further, the growth in experiment [19] is 30.5%; in experiment [20] it was 44.4%.
On to `CCc1ccccc1-n1c(-c2ccc(OC)cc2)cc(-c2ccc(OC)cc2)c(C#N)c1=O`, for which the growth is 98.6% in experiment [1]; 108% in [2]; 99.6% in experiment [3]; 62% in experiment [4]; 32.2% in [5]; 51.9% in experiment [6]. Further, the growth in experiment [7] was 55.1%; in experiment [8], 23%; in experiment [9] it was 111%; in experiment [10] it was 100%; in [11], 106%; in experiment [12], 110%. For the same compound, the growth in experiment [13] is 2.64% (active); in experiment [14], 33.7%; in experiment [15], 60.9%; in [16], 89.5%; in experiment [17], 102%; in experiment [18], 81.6%. Further, the growth in experiment [19] was 95%; in experiment [20], 98.7%.
Regarding `CC1CN(S(=O)(=O)c2oc(-c3ccc(Cl)cc3)nc2C#N)CC(C)O1` (stereo not given), the growth in [1] is 97.7%; in [2], 4.49% (active); in experiment [3], 46.4%; in [4], 90.7%; in experiment [5], 40.3%; in experiment [6] it was 111%. For the same compound, the growth in experiment [7] was 97.9%; in experiment [8], 60.7%; in experiment [9] it was 87.3%; in experiment [10] it was 67.9%; in experiment [11], -26.5% (active); in experiment [12], 58.5%. Moreover, the growth in experiment [13] is 91.1%; in [14] it was 97.5%; in experiment [15] it was 89.6%; in experiment [16], 90.2%; in experiment [17], 92.7%; in [18], 96.7%. Moreover, the growth was 8.2% (active) in experiment [19] and 97.9% in experiment [20].
As to `COc1ccc(-c2nc3cc(C(=O)NCc4ccccc4)ccc3n2C2CCCCC2)cc1`, the growth in experiment [1] was 82.8%; in [2] it was 41.1%; in experiment [3], 102%; in experiment [4], 77.5%; in experiment [5], 90.2%; in experiment [6] it was 79.4%. For the same compound, the growth in experiment [7] is 51%; in [8], 60.2%; in experiment [9] it was 96.7%; in experiment [10], 78.1%; in [11], 10%; in experiment [12], 28.1%. Also, the growth in experiment [13] was 64.3%; in experiment [14] it was 98.2%; in experiment [15], 68.2%; in experiment [16], 85.3%; in [17] it was 38.6%; in [18], 91%. Besides, the growth in experiment [19] was 53.9%; in [20] it was 92.7%.
For the compound `CN1CCN(C(=O)c2ccc(NC(=O)c3cc4c(nn3)NCCN4Cc3cc(Cl)ccc3Cl)cc2)CC1`, the growth was 88.2% in experiment [1]; 6.45% (active) in experiment [2]; 73.8% in experiment [3]; 82.2% in experiment [4]; 64.2% in experiment [5]; 58.9% in [6]. Moreover, the growth is 67.6% in [7]; 52.3% in experiment [8]; 101% in experiment [9]; 72.6% in [10]; 68% in [11]; 63.2% in experiment [12]. Besides, the growth in experiment [13] is 79.4%; in [14], 92.2%; in experiment [15], 65.6%; in experiment [16] it was 71.1%; in [17], 75.2%; in [18], 92.5%. Further, the growth was 59.4% in experiment [19] and 89% in experiment [20].
For `COCCn1cc(-c2nc(-c3cc4cccnc4[nH]3)cs2)c2cc(OC)ccc21`, the growth in [1] is 40.9%; in experiment [2], 6.65% (active); in [3], 73.9%; in [4], 2.87% (active); in [5] it was 23.2%; in [6] it was 44.9%. The growth in [7] was 14.6%; in experiment [8], 30.8%; in experiment [9], 30.6%; in experiment [10], 37.6%; in [11], 20.3%; in experiment [12] it was 30.9%. Further, the growth in [13] was 9.81% (active); in [14], 61.6%; in experiment [15], 32.8%; in experiment [16], 10.4%; in experiment [17], 39.1%; in [18] it was 49.8%. Also, the growth was 33.2% in experiment [19] and 62.8% in experiment [20].
